The values that follow come from PubChem BioAssay (NCI).

The panel holds about 83,000 compounds, 20% with a hit somewhere; the sample as a whole holds those more often.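 Activity criterion: percent growth below 10, measured after cells in 96-well plates were exposed to a single compound concentration for 48 hours.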 Values without a mark were called inactive. Calls of active or inactive are those of the source.

Holding throughout (assay): NCI-60 one-dose screen, 48 h (100 = growth as untreated, 0 = no growth, -100 = all killed)
In one assay the test system is NCI-H23 lung. The note with it: 10 µM unless noted.
Another assay has as its system NCI-H226 lung. The note with it: 10 µM unless noted.
For a further assay, the system named is MDA-MB-231 breast. The note with it: 10 µM unless noted.
Another assay concerns SF-268 CNS. The note with it: 10 µM unless noted.
The subject of a further assay is SF-539 CNS. The note with it: 10 µM unless noted.
The subject of another assay is HCT-15 colon. The note with it: 10 µM.
Another assay deals with HT29 colon. The note with it: 10 µM unless noted.
The next assay concerns SNB-75 CNS. The note with it: 10 µM unless noted.
The test system of the next assay is PC-3 prostate. The note with it: 10 µM unless noted.
The next assay relates to SK-MEL-5 melanoma. The note with it: 10 µM unless noted.
For the next assay, the system named is UACC-62 melanoma. The note with it: 10 µM unless noted.
Another assay relates to SK-MEL-28 melanoma. The note with it: 10 µM unless noted.
A further assay has as its system SN12C renal. The note with it: 10 µM unless noted.
The next assay relates to ACHN renal. The note with it: 10 µM unless noted.
The test system of a further assay is OVCAR-8 ovarian. The note with it: 10 µM unless noted.
The subject of another assay is OVCAR-3 ovarian. The note with it: 10 µM unless noted.
For another assay, the system named is NCI/ADR-RES ovarian. The note with it: 10 µM unless noted.
The next assay concerns MDA-MB-435 melanoma. The note with it: 10 µM unless noted.
A further assay deals with MCF7 breast. The note with it: 10 µM unless noted.
The subject of the next assay is KM12 colon. The note with it: 10 µM unless noted.

`Cc1cc(NC(=O)CCc2ccc(N3C(N)=NC(N)=NC3(C)C)cc2)ccc1S(=O)(=O)F`: the growth with NCI-H23 lung was 26.2%; in the assay on NCI-H226 lung, 37.4%; with MDA-MB-231 breast, 76.8%; in the assay with SF-268 CNS, 32.2%; with SF-539 CNS, 5.99% (active); in the assay on HCT-15 colon it was 60.1%. Also, the growth with HT29 colon is 24.7%; with SNB-75 CNS it was 52.5%; in the assay on PC-3 prostate it was -23.4% (active); in the assay on SK-MEL-5 melanoma, 13.9%; in the assay with UACC-62 melanoma it was 22.6%; in the assay with SK-MEL-28 melanoma, 53.9%. Besides, the growth with SN12C renal is 32.8%; with ACHN renal, 70.9%; in the assay on OVCAR-8 ovarian it was 40.9%; in the assay on OVCAR-3 ovarian, 71.5%; in the assay on NCI/ADR-RES ovarian, 19.2%; in the assay with MDA-MB-435 melanoma, 32%. Moreover, the growth in the assay with MCF7 breast is 14.9%; in the assay on KM12 colon, 18.8%.
As to `C[C@]12CCC(=O)CC1CC[C@@H]1C2CC[C@@]2(C)C1CC[C@@H]2OC(=O)CC[Se][Se]CCC(=O)O[C@H]1CCC2[C@@H]3CCC4CC(=O)CC[C@]4(C)C3CC[C@@]21C` (some centres not stated), the growth with NCI-H23 lung is 102%; with NCI-H226 lung, 93%; in the assay on MDA-MB-231 breast it was 94.3%; in the assay on SF-268 CNS, 94.1%; in the assay on SF-539 CNS, 103%; with HCT-15 colon it was 97.4%. The growth with HT29 colon is 83.1%; in the assay on SNB-75 CNS, 109%; in the assay on PC-3 prostate, 89.4%; with SK-MEL-5 melanoma, 93.2%; with UACC-62 melanoma it was 88.5%; in the assay on SK-MEL-28 melanoma it was 98.9%. The growth in the assay with SN12C renal is 103%; with ACHN renal, 100%; with OVCAR-8 ovarian, 94.2%; in the assay on OVCAR-3 ovarian it was 109%; in the assay with NCI/ADR-RES ovarian, 92.9%; with MDA-MB-435 melanoma, 88.5%. The growth with MCF7 breast was 80.8%; in the assay with KM12 colon, 103%.
In the case of `Cc1cc(NC(=O)/C=C/c2ccc([N+](=O)[O-])cc2)ccc1S(=O)(=O)F`, the growth in the assay on NCI-H23 lung is 109%; with NCI-H226 lung, 105%; in the assay with MDA-MB-231 breast, 99.6%; in the assay on SF-268 CNS it was 109%; with SF-539 CNS, 112%; in the assay on HCT-15 colon it was 98.2%. Also, the growth in the assay on HT29 colon was 99.7%; with SNB-75 CNS, 106%; in the assay on PC-3 prostate, 98.9%; with SK-MEL-5 melanoma, 100%; in the assay on UACC-62 melanoma, 98.2%; in the assay with SK-MEL-28 melanoma, 110%. The growth in the assay with SN12C renal was 92.4%; in the assay with ACHN renal, 105%; in the assay on OVCAR-8 ovarian, 98.6%; in the assay on OVCAR-3 ovarian it was 122%; in the assay on NCI/ADR-RES ovarian, 106%; in the assay on MDA-MB-435 melanoma, 99.7%. Further, the growth was 91.8% with MCF7 breast and 97% in the assay with KM12 colon.
`COc1ccc(-c2ccc(OC)c(OC)c2OC)cc1`: the growth is 46.1% in the assay on NCI-H23 lung; 86.7% with NCI-H226 lung; 43.8% in the assay with MDA-MB-231 breast; 51.5% in the assay on SF-268 CNS; 3.98% (active) with SF-539 CNS; 27.1% in the assay on HCT-15 colon. The growth was -4.61% (active) with HT29 colon; -11% (active) in the assay with SNB-75 CNS; 18.3% in the assay on PC-3 prostate; 15.3% with SK-MEL-5 melanoma; 34.4% in the assay with UACC-62 melanoma; 49.6% with SK-MEL-28 melanoma. For the same molecule, the growth was 42.3% in the assay with SN12C renal; 55.8% with ACHN renal; 21.7% in the assay on OVCAR-8 ovarian; -25% (active) in the assay on OVCAR-3 ovarian; -20% (active) in the assay on NCI/ADR-RES ovarian; -24% (active) in the assay on MDA-MB-435 melanoma. Also, the growth in the assay on MCF7 breast is 19.3%; in the assay with KM12 colon, 29.2%.
With `CC(C)N=C(NC(C)C)N1CC1`, the growth with NCI-H23 lung is 113%; in the assay with NCI-H226 lung, 108%; with MDA-MB-231 breast it was 96.9%; in the assay with SF-268 CNS, 108%; in the assay with SF-539 CNS it was 103%; in the assay on HCT-15 colon, 110%. Further, the growth was 111% in the assay on HT29 colon; 95.4% in the assay on SNB-75 CNS; 112% with PC-3 prostate; 113% in the assay with SK-MEL-5 melanoma; 105% in the assay on UACC-62 melanoma; 106% in the assay with SK-MEL-28 melanoma. The growth was 111% with SN12C renal; 109% in the assay with ACHN renal; 108% in the assay with OVCAR-8 ovarian; 109% in the assay on OVCAR-3 ovarian; 113% with NCI/ADR-RES ovarian; 103% in the assay with MDA-MB-435 melanoma. Moreover, the growth was 102% with MCF7 breast and 110% with KM12 colon.
Take `CCC(C)[C@H]1O[C@]2(C=C[C@@H]1C)C[C@@H]1C[C@@H](C/C=C(\C)[C@@H](OC3C[C@H](OC)C(O[C@H]4C[C@H](OC)[C@@H](O)[C@H](C)O4)[C@H](C)O3)[C@@H](C)/C=C/C=C3\CO[C@@H]4[C@H](O)C(C)=C[C@@H](C(=O)O1)[C@]34O)O2` (some centres not stated): the growth is 5.82% (active) in the assay on NCI-H23 lung; -15.6% (active) in the assay on NCI-H226 lung; -58.2% (active) in the assay on MDA-MB-231 breast; 1.66% (active) with SF-268 CNS; -71.6% (active) in the assay with SF-539 CNS; -20.2% (active) with HCT-15 colon. Also, the growth in the assay with HT29 colon was -63.6% (active); in the assay with SNB-75 CNS, 3.26% (active); with PC-3 prostate, -5.32% (active); with SK-MEL-5 melanoma, -79.2% (active); with UACC-62 melanoma, -35% (active); in the assay on SK-MEL-28 melanoma, -82.4% (active). The growth in the assay with SN12C renal was 1.84% (active); with ACHN renal it was -95.1% (active); in the assay on OVCAR-8 ovarian, 12.5%; in the assay with OVCAR-3 ovarian it was -72.3% (active); in the assay on NCI/ADR-RES ovarian, 7.16% (active); in the assay on MDA-MB-435 melanoma, -31.6% (active). Moreover, the growth in the assay with MCF7 breast was 10.4%; in the assay with KM12 colon, -12.3% (active).
For the molecule `CNC(=O)Oc1ccccc1`, the growth in the assay on NCI-H23 lung is 107%; with NCI-H226 lung, 102%; in the assay on MDA-MB-231 breast, 110%; with SF-268 CNS, 107%; with SF-539 CNS, 107%; in the assay on HCT-15 colon, 102%. For the same molecule, the growth is 118% in the assay on HT29 colon; 80.7% in the assay with SNB-75 CNS; 106% in the assay with PC-3 prostate; 97.1% in the assay on SK-MEL-5 melanoma; 102% with UACC-62 melanoma; 86.2% in the assay with SK-MEL-28 melanoma. In addition, the growth is 105% in the assay with ACHN renal; 110% in the assay with OVCAR-8 ovarian; 108% with OVCAR-3 ovarian; 102% with NCI/ADR-RES ovarian; 87% with MCF7 breast; 100% in the assay on KM12 colon.
`O=C1NC(=O)C(CN2C(=O)C3(c4ccccc42)[C@H](Cl)C(=O)N3c2ccccc2)C(=O)N1` (some centres not stated): the growth with NCI-H23 lung was 69.1%; in the assay on NCI-H226 lung it was 76.4%; with MDA-MB-231 breast it was 51.4%; with SF-268 CNS, 84.7%; in the assay on SF-539 CNS, 74.1%; in the assay on HCT-15 colon it was 94.7%. Besides, the growth in the assay with HT29 colon was 98.3%; with SNB-75 CNS, 52.7%; in the assay on PC-3 prostate, 83.6%; with SK-MEL-5 melanoma it was 78.6%; in the assay with SK-MEL-28 melanoma it was 76.8%; in the assay on SN12C renal, 97.4%. Moreover, the growth with ACHN renal was 88.7%; with OVCAR-8 ovarian it was 92.3%; with OVCAR-3 ovarian it was 54.7%; with NCI/ADR-RES ovarian, 86.7%; in the assay on MDA-MB-435 melanoma, 104%; with MCF7 breast it was 18.4%. Further, in the assay with KM12 colon, the growth is 86.3%.
